Assay results from PubChem BioAssay (Tox21).
Values without a mark were called inactive. Inconclusive results are not listed. Where a call stands in place of a potency, no number is given. Calls of active or inactive are those of the source. Unless noted, calls come from the whole dose curve; as a rule, active = well fitted curve in the direction sought with a large enough effect in the repeat runs; inconclusive = weak or mixed curves; inactive = no such curve, though single readings can be large; an effect the other way counts as inactive or inconclusive.

What was measured:
[1] = qHTS assay for small molecule agonists of the p53 signaling pathway (AID 651631; calls by dose curve; note: nearly all actives have a fitted effect of over 15% in size; note: potency is the fitted concentration of half-maximal effect)
Method in brief: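 Read-out is beta-lactamase FRET fluorescence measured 2 h after substrate addition at room temperature, in HCT-116 cells with a p53 response element-driven reporter exposed to compounds for 16 h at 37 °C.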

[2] = qHTS assay for small molecules that induce genotoxicity in human embryonic kidney cells expressing luciferase-tagged ATAD5 (AID 651632); note: nearly all actives have a fitted effect of over 15% in size
Method in brief: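 DMSO vehicle served as the control. HEK293T reporter cells, 16 hr at 37C, then 30 min Amplite at room temperature; ATAD5 induction is measured as luciferase activity.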

[3] = qHTS assay for small molecule agonists of the p53 signaling pathway - cell viability (AID 651633; calls by dose curve; note: nearly all actives have a fitted effect of over 30% in size; note: potency is the fitted concentration of half-maximal effect)
Method in brief: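 Viability counter-read: CellTiter-Glo luminescence (30 min, room temperature) in the same p53RE-bla plates. These plates had been exposed to compounds for 16 h at 37 C.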

[4] = qHTS assay for small molecules that induce genotoxicity in human embryonic kidney cells expressing luciferase-tagged ATAD5 - cell viability (AID 651634; calls by dose curve; note: nearly all actives have a fitted effect of over 25% in size)
Method in brief: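 Here HEK293T cells with the ATAD5 luciferase reporter are incubated with test compounds for 15.5 hr, and cytotoxicity is then gauged by measuring protease activity in live cells using fluorescence.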

[5] = qHTS assay for small molecule disruptors of the mitochondrial membrane potential - cell viability (AID 720634; calls by dose curve;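 note: human HepG2 liver cancer cells; series mostly up to about 83 µM; nearly all actives have a fitted effect of over 20% in size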)
Method in brief: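 Viability of HepG2 cells is scored from ATP content by luminescence; cells are exposed to compound for 1 hr at 37 C and 5% CO2, then dosed with m-MPI dye before the CellTiter-Glo reagent.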

[6] = qHTS assay for small molecule disruptors of the mitochondrial membrane potential (AID 720635); note: potency is the fitted concentration of half-maximal effect
Method in brief: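 Mitochondrial membrane potential tracked with Mito-MPS dye, red aggregates (ex 540/em 590 nm) against green monomers (ex 490/em 535 nm). Compound treatment 1 hr at 37C, dye 30 min in HepG2.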

[7] = qHTS assay to test for compound auto fluorescence at 460 nm (blue) in HEK293 cells (AID 720678); note: potency is the fitted concentration of half-maximal effect
Method in brief: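 Auto fluorescence in the blue band was quantified as triamterene equivalency. HEK293 cells were seeded at 2,000/well, dosed after a 4-5 hr attachment, and kept overnight at 37C before the 405/460 nm reading.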

[8] = qHTS assay to test for compound auto fluorescence at 590 nm (red) in HEK293 cells (AID 720679)
Method in brief: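 Autofluorescence equivalency to Rose Bengal sodium, 540/590nm, in HEK293 cells exposed overnight to 23 nL compound per well.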

[9] = qHTS assay to test for compound auto fluorescence at 535 nm (green) in HEK293 cells (AID 720680)
[10] = qHTS assay to test for compound auto fluorescence at 460 nm (blue) in HEK293 cell free culture (AID 720681); note: potency is the fitted concentration of half-maximal effect
Method in brief: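 Blue fluorescence (Ex 405/Em 460 nm, triamterene-equivalent) was read immediately after pin transfer of compound or DMSO into medium (DMEM, 10% FBS) without cells.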

[11] = qHTS assay to test for compound auto fluorescence at 535 nm (green) in HEK293 cell free culture (AID 720682)
Method in brief: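 Fluorescein serves as the green reference fluorophore; each compound's intrinsic emission at 535 nm (excitation 485 nm) is reported as an equivalent amount of that dye, measured in serum-containing DMEM without cells.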

[12] = qHTS assay to test for compound auto fluorescence at 590 nm (red) in HEK293 cell free culture (AID 720683)
Method in brief: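 Red-channel autofluorescence of compounds in culture medium (DMEM, 10% FBS), no cells, measured at 540/590 nm. Rose Bengal sodium is the reference fluorophore for equivalence.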

[13] = qHTS assay to test for compound auto fluorescence at 590 nm (red) in HepG2 cell free culture (AID 720684)
Method in brief: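 Cell-free; medium MEM + 10% FBS; compound or DMSO added by pintool; read Ex 540/Em 590 nm; Rose Bengal sodium as red reference fluorophore.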

[14] = qHTS assay to test for compound auto fluorescence at 535 nm (green) in HepG2 cell free culture (AID 720686)
[15] = qHTS assay to test for compound auto fluorescence at 460 nm (blue) in HepG2 cells (AID 720687)
Method in brief: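 Blue-channel autofluorescence (Ex/Em 405/460 nm, triamterene-equivalent) was measured after 1 hr compound exposure at 37 C, 5% CO2. Cells were HepG2, plated overnight at 37 C in MEM plus 10% FBS.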

[16] = molecular target: Glucocorticoid receptor (Homo sapiens) (UniProt P04150); assay: qHTS assay to identify small molecule antagonists of the glucocorticoid receptor (GR) signaling pathway (AID 720692; active = well fitted inhibition curve with a large enough effect in the signal ratio in the repeat runs, not every such curve was filed as active; the % refers to the signal ratio)
Chain of Glucocorticoid receptor (Homo sapiens) (P04150 whole entry, looked up): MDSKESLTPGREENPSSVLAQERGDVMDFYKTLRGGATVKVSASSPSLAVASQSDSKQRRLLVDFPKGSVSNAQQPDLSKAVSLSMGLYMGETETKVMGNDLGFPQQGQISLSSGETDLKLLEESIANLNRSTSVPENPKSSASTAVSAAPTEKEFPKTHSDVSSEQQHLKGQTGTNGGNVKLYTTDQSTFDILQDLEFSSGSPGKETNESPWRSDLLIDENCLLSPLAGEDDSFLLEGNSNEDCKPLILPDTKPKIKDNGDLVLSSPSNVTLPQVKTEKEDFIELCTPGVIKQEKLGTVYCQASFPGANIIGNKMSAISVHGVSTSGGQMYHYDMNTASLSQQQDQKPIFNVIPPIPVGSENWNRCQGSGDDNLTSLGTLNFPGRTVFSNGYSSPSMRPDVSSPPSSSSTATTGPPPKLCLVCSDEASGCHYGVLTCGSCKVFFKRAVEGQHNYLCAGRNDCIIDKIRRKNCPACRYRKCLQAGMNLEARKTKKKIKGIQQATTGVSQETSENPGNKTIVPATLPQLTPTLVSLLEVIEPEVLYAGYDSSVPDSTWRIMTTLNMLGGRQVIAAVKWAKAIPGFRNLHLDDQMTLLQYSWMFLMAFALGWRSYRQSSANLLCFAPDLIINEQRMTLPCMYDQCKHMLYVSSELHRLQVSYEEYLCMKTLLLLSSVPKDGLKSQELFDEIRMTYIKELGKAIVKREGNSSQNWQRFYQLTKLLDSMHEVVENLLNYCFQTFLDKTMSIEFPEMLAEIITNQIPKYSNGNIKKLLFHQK
Method in brief: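 In a 1536-well cell format, compounds were added 4 h after seeding GR-bla HeLa cells, together with dexamethasone at 5 nM final; reporter activity was measured by FRET-substrate fluorescence following 18 h at 37 C.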

[17] = qHTS assay to test for compound auto fluorescence at 590 nm (red) in HepG2 cells (AID 720674)
Method in brief: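 We screened compounds on adherent HepG2 cells, incubating them for an hour at 37 C in 5% CO2 before reading emission at 590 nm under 540 nm excitation; values reflect equivalence to Rose Bengal sodium fluorescence.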

[18] = qHTS assay to test for compound auto fluorescence at 535 nm (green) in HepG2 cells (AID 720675)
[19] = qHTS assay to test for compound auto fluorescence at 460 nm (blue) in HepG2 cell free culture (AID 720685); note: potency is the fitted concentration of half-maximal effect
Method in brief: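 Cell-free plates of MEM plus 10% FBS received 23 nL compound or DMSO vehicle; blue-channel (405/460 nm) intensity scored against triamterene as reference fluorophore.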

[20] = molecular target: Glucocorticoid receptor (Homo sapiens) (UniProt P04150); assay: qHTS assay to identify small molecule agonists of the glucocorticoid receptor (GR) signaling pathway (AID 720691; active = well fitted activation curve with a large enough effect in the signal ratio in the repeat runs, not every such curve was filed as active; the % refers to the signal ratio)
Method in brief: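 Compounds in DMSO, alongside positive controls, were added to GR-bla HeLa reporter cells and incubated 18 h at 37 C; GRE-driven beta-lactamase was detected by fluorescence after 2 h with FRET substrate at room temperature.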
Tags give direction and shape of the fitted curve or compound fluorescence and quenching.

Structure (SMILES) | Potency [1] | Potency [2] | Potency [3] | Potency [4] | Potency [5] | Potency [6] | Potency [7] | Potency [8] | Potency [9] | Potency [10] | Potency [11] | Potency [12] | Potency [13] | Potency [14] | Potency [15] | Potency [16] | Potency [17] | Potency [18] | Potency [19] | Potency [20]
O=c1[nH]c(=O)n([C@H]2C[C@H](O)[C@@H](CO)O2)cc1F | 0.944 µM (active) | inactive | 0.211 µM (active) | inactive | inactive | inactive | inactive | inactive | inactive | inactive | inactive | inactive | inactive | inactive | inactive | inactive |  |  |  | 
O=[N+]([O-])c1ccc(F)c(Cl)c1 | inactive | inactive | inactive | inactive | inactive |  | inactive | inactive | inactive | inactive | inactive | inactive | inactive | inactive | inactive | inactive | inactive | inactive | inactive | inactive
OC12N=C(c3ccccc3)SC1Cc1cc(Cl)ccc12 (stereo not drawn) | inactive | inactive | inactive | inactive |  | 17.2 µM (active) |  |  | inactive | inactive | inactive | inactive | inactive | inactive | inactive |  | inactive | inactive | inactive | 
CC(C)(C)C1CCC(=O)CC1 | inactive | inactive | inactive | inactive | inactive |  | inactive |  | inactive | inactive | inactive | inactive | inactive | inactive | inactive |  |  | inactive | inactive | inactive
CN(C)Cc1cc(C(C)(C)C)c(O)c(C(C)(C)C)c1 | inactive | inactive | inactive | inactive | inactive |  | inactive | inactive | inactive | inactive | inactive | inactive | inactive | inactive | inactive |  | inactive | inactive | inactive | inactive
O=[N+]([O-])c1cccc(C(F)(F)F)c1 | inactive | inactive | inactive | inactive | inactive |  | inactive | inactive | inactive | inactive | inactive | inactive | inactive | inactive | inactive | inactive | inactive | inactive |  | inactive
O=S(=O)(O)c1ccccc1/C=C/c1ccc(-c2ccc(/C=C/c3ccccc3S(=O)(=O)O)cc2)cc1 | 17.5 µM (active) | inactive | inactive | inactive | inactive |  | 5.01 µM [fluorescent] (active) | inactive | inactive | 6.31 µM (active) | inactive | inactive | inactive | inactive |  |  | inactive | inactive | 6.31 µM [fluorescent] (active) | 
